One experiment addresses TSPYL2. Nature of the experiment: pooled miR-30 sensor sort-seq; sequence = guide strand. As to conditions: shRNA.
Consider TTGATAATCTCAGCAATCCTGT, for which the sensor-assay potency score (higher = more potent) was -0.197.

Sequence ATTGTCTTCAGGATTCTCGTTG had a sensor-assay potency score (higher = more potent) of -0.109. The same measure, in the same setting: in the case of ATAGATGTCCTCATCTTGCTGG it was 0.469; in that of TTCATTGTCACTGTCGCTGCTG, 0.841; in that of TTGACAATCACCATGTTTGTGA, 0.272.

Another experiment concerns the target TTC27. The experiment is described as above. As to conditions: shRNA.
The sequence TACACACTCTTGAAACTCCTTA had a sensor-assay potency score (higher = more potent) of 0.361. The same measure, in the same setting: in the case of TTACTTTTTGTTTTAATCGGAT it was -0.347. The same measure, in the same setting: in the case of TTCTTTTGAAAATTAGTGCAGA it was -0.195; in that of TTTAAGGACCTGAACATCTTTG, -0.304. The same measure, in the same setting: in the case of TTTTTCTCCAGCTCTTGTCTAA it was -0.459. In turn, TTAAAAATCAATATCTTGCATT yielded a sensor-assay potency score (higher = more potent) of -0.512. Regarding TGAACCTTGATAGTCTTCCAAG, the sensor-assay potency score (higher = more potent) was -1.57. Still for that read-out and setting: in the case of TTCTAGAGTCACACAGCGCTGA it was 0.0912; in that of TACAGATGTATCTTTTACCAGC, -0.789; in that of TATCCAACTGATCTTTTGCTTT, -0.994. As for TTGCTGAACCTTGATAGTCTTC, the sensor-assay potency score (higher = more potent) was -0.804. Same read-out and setting: in the case of TACACTTGAGAGCTTCTTGTAA it was -0.514.

For another experiment, the target named is TTC7A. Described as above. As to conditions: shRNA.
In turn, TTGGCTTCGCTCATCTTCGGCT had a sensor-assay potency score (higher = more potent) of -0.61. The sequence TTCAGATGCCTCGACGTGCTGT gave a sensor-assay potency score (higher = more potent) of -0.177. Same read-out and setting: in the case of TTCCTCGATGTTGTCCTTGGGG it was -0.621; in that of TCTCCTTCAAACACTGCTCCAG, -0.633. Turning to TTGTGGTCTTCTCCAATTCCTG, the sensor-assay potency score (higher = more potent) was -1.59. TAGAGTACTGAGTGAGAAGTGG had a sensor-assay potency score (higher = more potent) of -0.197. On the same count and under the same terms, in the case of TGGCACTGGAGATCTGTCGGAC it was -0.75. The same measure, in the same setting: in the case of TCTTGCTTGGACTTCAGGGTGG it was 0.115; in that of TTCTGCAAGCTCACTGTCCGGT, 0.427; in that of TTCATCTTGCTTGGACTTCAGG, -0.871. On the same count and under the same terms, in the case of TTTGATGACAAAAGCCTCCGAC it was -0.154; in that of TTTGGCTTCGCTCATCTTCGGC, -0.912.

Another experiment concerns the target TTLL3. Described as above. As to conditions: shRNA.
TTGCACGCCAGCACAGAGCCGG displayed a sensor-assay potency score (higher = more potent) of -1.05.

ATCATCGAAGTCGAACAGCTGT displayed a sensor-assay potency score (higher = more potent) of -0.524.

With TGTCGCGGTAGAACCACACGGT, the sensor-assay potency score (higher = more potent) was -0.291. As for TTCTGCACCACCCACTTGCCGT, the sensor-assay potency score (higher = more potent) was -1.06. Sequence TTGACCTTCCGACAGGTGCTAG displayed a sensor-assay potency score (higher = more potent) of -0.947. The same measure, in the same setting: in the case of TTGGATTGTAAAGATCTTCTTC it was 0.486; in that of TACTTCTGCACCACCCACTTGC, -0.25; in that of TAAATCATCGAAGTCGAACAGC, -0.665.

TTTGCCTTTGGCCTTGACCTTC gave a sensor-assay potency score (higher = more potent) of -0.876. Still for that read-out and setting: in the case of TTTATTTGGTGTTGGATCCAGG it was -0.616; in that of TAGGGTATGACTTCCACTCAGA, -0.0416.

For the origin of these results see the OligoGym collection.
Further: reference of the scale not given here.
